In PubChem BioAssay:
For part of these data: Entries with a potency or affinity are not part of this list. The source made the active and inactive calls. Unless noted, how the calls were made is not given here.

Assays:
[1] = antimalarial activity against Dd2 strain (AID 2302;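 active means growth inhibition above 50% at the single 2 µM test dose, taken to imply half-maximal potency below 2 µM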;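 further: 0% = DMSO untreated growth and 100% = chloroquine plus artemisinin killed control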); details: P. falciparum Dd2 in RBCs, LDH growth readout, 72 h; at 2 µM; stronger effect = higher value
[2] = HepG2 cytotoxicity, primary screen, cytotoxicity control for P. falciparum antimalarial project, cell-based, ATP luminescence (AID 2303;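 active means inhibition above 50%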;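 further: 0% = DMSO wells and 100% = digitonin-killed cells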); details: HepG2 viability, 24-48 h, at 10 µM, stronger effect = higher value
[3] = target: L-lactate dehydrogenase (Plasmodium falciparum (isolate CDC / Honduras)) (UniProt Q27743); assay: PfLDH activity inhibition – cell lysate, 3D7 strain, counter-screen for P. falciparum growth inhibition project (AID 2304);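 further: 0% = vehicle and 100% = reference inhibitor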; details: P. falciparum 3D7 crude extract, LDH APAD/NBT absorbance; at 2 µM; stronger effect = higher value
[4] = inhibition of 3D7 malaria parasite growth – strain 3D7 (AID 2306);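 further: 0% = DMSO wells and 100% = chloroquine plus artemisinin control wells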; details: P. falciparum 3D7 erythrocytic growth, LDH absorbance, 72 h; at 2 µM; stronger effect = higher value
[5] = target: Calcium-dependent protein kinase 1 (Plasmodium falciparum (isolate 3D7)) (UniProt P62344); assay: PfCDPK1 kinase inhibitors, biochemical, TCAMS library (AID 1159585; cut-off not given, nearly all actives have IC50 up to about 0.98 µM;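 further: inhibitors leave more ATP so luminescence rises with inhibition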); details: recombinant PfCDPK1, Kinase-Glo ATP depletion luminescence
[6] = target: Plasmodium falciparum protein kinase 6 (PK6, PF3D7_1337100) (UniProt Q8IDW1); assay: PfPK6 kinase inhibitors, biochemical, TCAMS library (AID 1159586); details: recombinant PfPK6, Kinase-Glo ATP depletion luminescence
[7] = target: Protein kinase 7 (PK7), Plasmodium falciparum 3D7 (PF3D7_0213400) (UniProt Q7YTF7); assay: inhibition of Plasmodium PK7 catalytic activity – biochemical, TCAMS antimalarial set, Kinase-Glo luminescence (AID 1159587); details: recombinant PfPK7, Kinase-Glo ATP depletion luminescence
[8] = target: Calcium-dependent protein kinase 4 (Plasmodium falciparum (isolate 3D7)) (UniProt Q8IBS5); assay: PfCDPK4 kinase inhibitors, biochemical, TCAMS library (AID 1159588; cut-off not given, nearly all actives have IC50 up to about 0.91 µM); details: recombinant PfCDPK4, Kinase-Glo ATP depletion luminescence
Sequence of Calcium-dependent protein kinase 4 (Plasmodium falciparum (isolate 3D7)) (Q8IBS5 whole entry, looked up): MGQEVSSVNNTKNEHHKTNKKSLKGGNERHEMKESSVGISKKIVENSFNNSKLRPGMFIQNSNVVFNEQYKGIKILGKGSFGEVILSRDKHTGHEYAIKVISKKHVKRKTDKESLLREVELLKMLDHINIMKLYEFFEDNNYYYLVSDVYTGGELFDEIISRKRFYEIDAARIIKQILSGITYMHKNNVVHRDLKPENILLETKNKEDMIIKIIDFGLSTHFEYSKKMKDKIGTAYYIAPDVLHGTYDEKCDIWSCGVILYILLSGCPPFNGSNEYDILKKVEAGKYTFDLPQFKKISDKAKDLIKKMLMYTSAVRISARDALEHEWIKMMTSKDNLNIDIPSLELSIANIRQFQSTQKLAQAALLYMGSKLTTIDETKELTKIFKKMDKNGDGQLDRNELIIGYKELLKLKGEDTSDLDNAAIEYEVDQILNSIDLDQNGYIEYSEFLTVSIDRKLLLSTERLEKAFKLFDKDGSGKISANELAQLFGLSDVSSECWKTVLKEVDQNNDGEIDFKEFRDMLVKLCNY

Sequence of Calcium-dependent protein kinase 1 (Plasmodium falciparum (isolate 3D7)) (P62344 whole entry, looked up): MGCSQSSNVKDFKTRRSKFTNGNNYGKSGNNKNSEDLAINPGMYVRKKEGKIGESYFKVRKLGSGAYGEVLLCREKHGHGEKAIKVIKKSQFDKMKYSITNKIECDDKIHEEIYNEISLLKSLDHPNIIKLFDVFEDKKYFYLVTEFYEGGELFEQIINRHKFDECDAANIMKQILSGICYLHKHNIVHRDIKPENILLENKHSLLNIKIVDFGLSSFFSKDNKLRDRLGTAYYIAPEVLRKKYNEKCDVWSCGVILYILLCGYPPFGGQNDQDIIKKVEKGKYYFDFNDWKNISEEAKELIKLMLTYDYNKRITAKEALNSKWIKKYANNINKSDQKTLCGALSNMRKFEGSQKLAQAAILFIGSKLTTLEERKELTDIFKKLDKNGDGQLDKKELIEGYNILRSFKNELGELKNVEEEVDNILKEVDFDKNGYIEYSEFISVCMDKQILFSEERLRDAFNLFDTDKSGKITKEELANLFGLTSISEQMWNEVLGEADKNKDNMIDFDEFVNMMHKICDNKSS
Sequence of Plasmodium falciparum protein kinase 6 (PK6, PF3D7_1337100) (Q8IDW1 1-305): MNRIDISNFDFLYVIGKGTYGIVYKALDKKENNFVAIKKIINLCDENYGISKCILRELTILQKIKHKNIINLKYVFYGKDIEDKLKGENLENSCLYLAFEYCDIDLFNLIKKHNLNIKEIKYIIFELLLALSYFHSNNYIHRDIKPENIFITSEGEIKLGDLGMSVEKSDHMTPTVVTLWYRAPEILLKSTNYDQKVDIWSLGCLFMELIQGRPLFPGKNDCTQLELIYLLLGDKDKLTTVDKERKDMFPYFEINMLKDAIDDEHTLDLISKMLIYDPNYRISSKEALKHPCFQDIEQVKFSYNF
Sequence of Protein kinase 7 (PK7), Plasmodium falciparum 3D7 (PF3D7_0213400) (Q7YTF7 1-343): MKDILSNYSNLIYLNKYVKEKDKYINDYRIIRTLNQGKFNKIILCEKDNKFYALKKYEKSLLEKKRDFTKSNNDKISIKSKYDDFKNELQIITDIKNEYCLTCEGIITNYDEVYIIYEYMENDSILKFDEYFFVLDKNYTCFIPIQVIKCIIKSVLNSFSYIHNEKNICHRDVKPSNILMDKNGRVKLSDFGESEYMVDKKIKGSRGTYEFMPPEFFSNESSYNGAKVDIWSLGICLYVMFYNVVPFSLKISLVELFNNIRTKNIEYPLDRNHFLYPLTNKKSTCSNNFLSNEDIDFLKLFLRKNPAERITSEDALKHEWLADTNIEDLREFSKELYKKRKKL
Sequence of L-lactate dehydrogenase (Plasmodium falciparum (isolate CDC / Honduras)) (Q27743 whole entry, looked up): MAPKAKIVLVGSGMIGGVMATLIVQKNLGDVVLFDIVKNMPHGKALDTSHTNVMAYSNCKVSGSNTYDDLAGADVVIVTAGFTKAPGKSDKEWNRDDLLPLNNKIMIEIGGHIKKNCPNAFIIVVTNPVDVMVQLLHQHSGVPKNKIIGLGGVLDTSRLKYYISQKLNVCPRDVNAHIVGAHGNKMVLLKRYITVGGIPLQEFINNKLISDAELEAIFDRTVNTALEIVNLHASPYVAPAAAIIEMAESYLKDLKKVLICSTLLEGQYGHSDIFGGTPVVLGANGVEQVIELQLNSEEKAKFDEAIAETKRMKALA

O=C(Cc1cccnc1)N(Cc1ccc(-c2ccc(CNCc3cccnc3)cn2)cc1)C1CCN(Cc2ccccc2)CC1
inactive: growth inhibition [1] 6% | inhibition [2] 8% | inhibition [3] -3% | outcome [5] | outcome [6] | outcome [7] | outcome [8]
active: growth inhibition [4] 93%

CN(C)CCCNCc1cn(S(=O)(=O)c2ccccc2Cl)c2ccccc12
inactive: inhibition [2] 20% | inhibition [3] -6% | outcome [5] | outcome [6] | outcome [7] | outcome [8]
active: growth inhibition [1] 71% | growth inhibition [4] 92%

COc1ccc(-n2nc(C)c3c2NC(=O)CC3c2ccccc2OCc2ccccc2F)cc1 (centres undefined)
active: growth inhibition [1] 70% | growth inhibition [4] 93%
inactive: inhibition [2] 38% | inhibition [3] 4% | outcome [5] | outcome [6] | outcome [7] | outcome [8]

COc1ccc(-c2nc(NC(=O)Cc3cccc(OC)c3)sc2C)cc1
inactive: inhibition [2] 1% | inhibition [3] -3% | outcome [5] | outcome [6] | outcome [7] | outcome [8]
active: growth inhibition [1] 77% | growth inhibition [4] 101%

O=C(c1ccc(-c2cnc3[nH]cc(-c4ccc(C(=O)N5CCOCC5)cc4)c3c2)cc1)N1CCOCC1
inactive: growth inhibition [1] -3% | inhibition [2] 19% | inhibition [3] -4% | outcome [5] | outcome [6] | outcome [7] | outcome [8]
active: growth inhibition [4] 91%

COc1ccc(NC(=O)Nc2ccc(Nc3nc(C)cc(N(C)C)n3)cc2)cc1
inactive: inhibition [2] 11% | inhibition [3] -3% | outcome [5] | outcome [6] | outcome [7] | outcome [8]
active: growth inhibition [1] 99% | growth inhibition [4] 102%

CCN(CCCNc1nc(=S)[nH]c2cc(OC)c(OC)cc12)c1ccccc1
inactive: growth inhibition [1] 23% | inhibition [2] 14% | inhibition [3] -2% | outcome [5] | outcome [6] | outcome [7] | outcome [8]
active: growth inhibition [4] 100%

CCCCCCNCc1c(O)ccc2c(CNCCCCCC)c(O)ccc12
inactive: inhibition [2] 22% | inhibition [3] -1% | outcome [5] | outcome [6] | outcome [7] | outcome [8]
active: growth inhibition [1] 100% | growth inhibition [4] 102%

COC(=O)c1cccc(CNCc2ccc(-c3cccc(-c4nc5ccc(C(F)(F)F)cc5[nH]4)c3)cc2)c1
inactive: inhibition [2] 5% | inhibition [3] 6% | outcome [5] | outcome [6] | outcome [7] | outcome [8]
active: growth inhibition [1] 97% | growth inhibition [4] 102%

CCc1nc(N)nc(N)c1-c1ccccc1
inactive: growth inhibition [1] 1% | inhibition [3] -2% | outcome [5] | outcome [6] | outcome [7] | outcome [8]
active: inhibition [2] 53% | growth inhibition [4] 92%

COc1ccc(C(=O)CCC(=O)N(Cc2ccc(-c3ccc(CNCCc4ccc(S(C)(=O)=O)cc4)cn3)cc2)C2C[C@@H]3CC[C@H]2C3)cc1F (some centres undefined)
active: growth inhibition [4] 97%
inactive: growth inhibition [1] 34% | inhibition [2] 5% | inhibition [3] 0% | outcome [5] | outcome [6] | outcome [7] | outcome [8]

O=C(NCC1CN(Cc2ccc(N3CCCC3)o2)CCCO1)c1ccc2c(c1)OCO2 (centres undefined)
inactive: inhibition [2] -3% | inhibition [3] -1% | outcome [5] | outcome [6] | outcome [7] | outcome [8]
active: growth inhibition [1] 70% | growth inhibition [4] 83%

COc1cc(C(F)(F)F)cc2[nH]c(CNCCCNc3nc4ccccc4[nH]3)cc12
inactive: growth inhibition [1] 2% | inhibition [3] 2% | outcome [5] | outcome [6] | outcome [7] | outcome [8]
active: inhibition [2] 59% | growth inhibition [4] 102%

CC(C)S(=O)(=O)N1CCN(Cc2ccc3c(c2)nc(NC(=O)c2ccsc2)n3C[C@H](O)c2ccccc2)CC1
active: growth inhibition [1] 72% | inhibition [2] 56% | growth inhibition [4] 91%
inactive: inhibition [3] 0% | outcome [5] | outcome [6] | outcome [7] | outcome [8]

O=C(Nc1cccc(-c2ccc(-c3nc4ccccc4[nH]3)cc2)c1)c1csnn1
active: growth inhibition [4] 91%
inactive: growth inhibition [1] 21% | inhibition [2] 31% | inhibition [3] 0% | outcome [5] | outcome [6] | outcome [7] | outcome [8]

O=C(Cc1ccc(NC(=O)c2ccc(O)c(-c3cccc([N+](=O)[O-])c3)c2)cc1)NCCN1CCCCC1
active: growth inhibition [4] 89%
inactive: growth inhibition [1] 3% | inhibition [2] 4% | inhibition [3] 4% | outcome [5] | outcome [6] | outcome [7] | outcome [8]

COc1ccc(CCN2CCC(CN(C)Cc3cnn(-c4ccccc4)c3)CC2)cc1
inactive: growth inhibition [1] 5% | inhibition [2] 25% | inhibition [3] -1% | outcome [5] | outcome [6] | outcome [7] | outcome [8]
active: growth inhibition [4] 90%

N#Cc1cncc(-c2nc3c(N4CCC(N5CCCC5)CC4)cccc3n2CCNCc2ccccc2)c1
active: growth inhibition [1] 58% | growth inhibition [4] 100%
inactive: inhibition [2] 3% | inhibition [3] -2% | outcome [5] | outcome [6] | outcome [7] | outcome [8]
